Measured potencies and affinities stand elsewhere. Inconclusive results are not listed. Calls of active or inactive are those of the source. No rule for the calls is given here.

The nature of the assay: non-specific cell cytotoxicity, dose response, cytotoxicity control for PAX8 inhibitor project, plate reader, dry powder samples (AID 743021). The conditions noted are these: cell line, non-specific cytotoxicity counter-screen; series mostly up to 35 µM. On the technique in general: A counterscreen serves to expose hits that act by an unwanted route or on another target.
`O=C(c1cccs1)N1C[C@H](O)[C@@H](n2cc(C3CC3)nn2)C[C@@H]1c1ccccc1`: the outcome was inactive. To `Cc1csc(NC(=O)C(C)Oc2ccc(Br)cc2)n1` (centres undefined) belongs “inactive”; to `CCOc1ccc2c(CC)cc(=O)oc2c1OCC`, “inactive”; to `COCCNC(=O)C/C(C)=N/NC(=O)C(=O)NC1CCCCC1`, “inactive”. The value for `Cc1ccc(NC(=O)NC(=O)COc2ccc(Cl)cc2Cl)c(C)c1` was “inactive”; that for `Cc1ccccc1Cn1cnc2ccccc2c1=O` was “inactive”; that for `Cc1ccc(NC(=O)C2CC(=O)N/C(=N/N=C/c3ccco3)S2)cc1C` (centres undefined) was “inactive”. The value for `O=C(CCCC(=O)OCC(Cl)=C(Cl)Cl)Nc1ccc(F)cc1` was “inactive”; that for `COC(=O)CN1C(=S)N(C)C(=O)C1CC(=O)Nc1ccccc1` (centres undefined) was “inactive”. Consider `COc1ccc(CN2C(=O)C(CC(=O)NCCCCc3ccccc3)CC(C(=O)N3CCOCC3)=C2C)cc1` (centres undefined), for which the result was inactive. For `Cn1cc(/C=C(\C(=O)O)C(C(=O)O)=C2CCCCC2)c2ccccc21`, the compound was called inactive. To `CCCCNC(=O)/C(=C/c1ccccc1)NC(C)=O` belongs “inactive”. The value for `O=C(NC1CCCCC1)C(c1ccc(F)cc1)N(Cc1ccco1)C(=O)CN1C(=O)c2ccccc2S1(=O)=O` (centres undefined) was “inactive”. To `O=C(O)CCCNC(=O)C(c1ccccc1)c1ccccc1` belongs “inactive”; to `CC1CCCC(NC(=O)COC(=O)c2ccccc2Sc2ccccc2C#N)C1C` (centres undefined), “inactive”; to `CN(CC(=O)Nc1cccc(F)c1)C(=O)CCCc1cccs1`, “inactive”. Regarding `CCCCCCCCC(=O)NCCOc1ccccc1`, the call was inactive. For the compound `O=C(c1ccc2c(c1)OCO2)N1CCN(c2ccc(C(F)(F)F)cn2)CC1`, the compound was called inactive.

With `N/C(=N\OS(=O)(=O)c1cccc([N+](=O)[O-])c1)c1ccncc1`, the compound was classed as inactive.

The values above are taken from PubChem BioAssay.
